# Records with an inconclusive call do not appear. Unmarked numbers belong to inactive results. Calls come from the whole dose curve; as a rule, active = well fitted cell-killing curve with a large enough effect in the repeat runs; inconclusive = weak or mixed curves, or effect the other way; inactive = no such curve, though single readings can be large or run the other way.
# Assay: qHTS assay to identify small molecule antagonists of the vitamin D receptor (VDR) signaling pathway - cell viability counter screen (AID 743225); note: nearly all actives have a fitted effect of over 50% in size
# Details: VDR-bla HEK293T viability, CellTiter-Glo luminescence, 16 h; series mostly up to 61 µM; viability change, negative = cytotoxic: at the top concentration
# Excerpt: U.S. Tox21 Program National Center for Advancing Translational Sciences [NCATS] NIH Chemical Genomics Center [NCGC] U.S. Environmental Protection Agency [EPA] National Institutes of Environmental Health Sciences [NIEHS] National Toxicology Program [NTP] U.S. Food and Drug Administration [FDA] Tox21 Assay Overview: The vitamin D receptor (VDR), a member of nuclear hormone receptor superfamily, plays a critical role in calcium homeostasis and bone metabolism. It is also involved in cell differentiation and growth, and thrombogenicity. To identify the compounds that inhibit VDR signaling, the VDR-UAS-bla HEK 293T cell line (Invitrogen, Carlsbad, CA, USA) containing a beta-lactamase reporter gene under the control of an upstream activator sequence (UAS) was used to screen the Tox21 10K compound library. The cytotoxicity of the Tox21 compound library against the VDR-bla cell line was tested in parallel by measuring the cell viability using CellTiter-Glo assay (Promega, Madison, WI) in the same wells.
# Tox21 Assay Protocol Summary: VDR-bla cells were dispensed at 2,000 cells/5 uL of assay medium per well into black wall/clear-bottom 1536-well plates using a Multidrop Combi (Thermo Fisher Scientific, Waltham, MA) dispenser. After the assay plates were incubated at a 37C and 5% CO2 for 4 h, 23 nL of compounds dissolved in DMSO, positive controls or DMSO only was transferred to the assay plate by a Pintool station (Kalypsys, San Diego, CA), followed by addition of 1 uL of 1-alpha, 25-Dihydroxy Vitamin D3 (3 nM, final concentration in the wells) using a Bioraptr Flying Reagent Dispenser (FRD) workstation (Beckman Coulter, Indianapolis, IN). The plates were incubated at 37C and 5% CO2 for 16 h, and then 1 uL of LiveBLAzerTM B/G FRET substrate was added using a Bioraptr FRD. The plates were incubated at room temperature for 2 h and fluorescence intensity was measured by an Envision plate reader (PerkinElmer, Shelton, CT). For cell viability readout that measures cytotoxicity, 3 ul/well of CellTiter-Glo reagent was added into the assay plates using a Bioraptr FRD. After 30 min incubation at room temperature, the luminescence intensity in the plates was measured using a ViewLux plate reader (PerkinElmer).
# % is set by controls: 0 for no effect and ±100 for the full control effect.
row,SMILES,"viability change, negative = cytotoxic"
1,Nc1cnn(-c2ccccc2)c(=O)c1Cl,-5.38%
2,CS(=O)(=O)c1cc(C(F)(F)F)ccc1C(=O)c1cnoc1C1CC1,4.62%
3,CCC1(c2ccccc2)C(=O)N=C(O)NC1=O (stereo not given),-9.35%
4,COc1cc(C[C@@H](C)N)c(OC)cc1C,-0.119% [at 78.8 µM]
5,N#CC(Cl)(Cl)Cl,1.36%
6,C#C[C@]1(O)C=C[C@H]2[C@@H]3CCC4=CC(=O)CC[C@@H]4[C@H]3CC[C@@]21CC,-0.115%
7,O=C(NCO)NCO,1.88% [at 78.8 µM]
8,CCNc1nc(NC(C)C)nc(OC)n1,15%
9,CC1CN1P(=O)(N1CC1C)N1CC1C (stereo not given),-6.16%
10,CC1=C(C(=O)O)N2C(=O)[C@@H](N)[C@H]2SC1,-18.3% [at 28.5 µM]
11,CCS(=O)(=O)CCSP(=O)(OC)OC,14%
12,CCCCP(CCCC)CCCC,3.08%
13,OC(c1ccc(F)cc1)(c1cncnc1)c1ccccc1Cl (stereo not given),-5.12%
14,CNNC,9% [at 78.8 µM]
15,CCCCCCI,-1.69%
16,CCC(Cl)[N+](=O)[O-] (stereo not given),2.33% [at 78.8 µM]
17,Cc1ccccc1CO[C@@H]1C[C@@]2(C(C)C)CC[C@]1(C)O2,1.09%
18,CCN(CC)C(=O)[C@@H]1C=C2c3cccc4[nH]cc(c34)C[C@H]2N(C)C1,2.78% [at 216 µM]
19,C=C(C)[C@@H]1CC=C(C=O)CC1,3.15%
20,C[N+](=O)[O-],6.48%

row,SMILES,"viability change, negative = cytotoxic"
1,N#CC(O)c1ccccc1 (stereo not given),7.43%
2,C[C@]1(O)CC[C@H]2[C@@H]3CCC4=CC(=O)CC[C@]4(C)[C@@]3(F)[C@@H](O)C[C@@]21C,4.67% [at 78.8 µM]
3,CC(C1CC1)C(O)(Cn1cncn1)c1ccc(Cl)cc1 (stereo not given),9.46%
4,ClC(Br)Br,8.04%
5,CCOP(=O)(N=C1SCCS1)OCC,10.1%
6,O=C1c2ccccc2C(=O)c2ccccc21,1.79% [at 28.5 µM]
7,CC(=O)Nc1cc([As](=O)(O)O)ccc1O,2.43%
8,CNCC(=O)c1ccc(O)c(O)c1,1.18%
9,CN1CCC(O)(c2ccc(F)cc2)C(C(=O)c2ccc(F)cc2)C1 (stereo not given),6.97%
10,COC(=O)C(c1ccccc1)C1CCCCN1 (stereo not given),1.92%
11,Oc1c(Cl)cccc1Cl,2.31%
12,CN(N=O)C(N)=O,6.73%
13,c1cc2c(c(N3CCNCC3)c1)OCCO2,0.372%
14,CC(Oc1ccc(Oc2ncc(C(F)(F)F)cc2Cl)cc1)C(=O)O (stereo not given),-22.8%
15,CCC1(c2ccccc2)C(=O)NC(=O)NC1=O,1.51% [at 78.8 µM]
16,O=C1CN2CCOC2(c2ccccc2Cl)c2cc(Cl)ccc2N1 (stereo not given),6.41%
17,CCCCOP(=O)(O)OCCCC,3.69%
18,COC(C)(C)C,-12.8%
19,C=C(C)CN(CC)c1c([N+](=O)[O-])cc(C(F)(F)F)cc1[N+](=O)[O-],-0.709%
20,O=C(O)c1ccc2[nH]cc(CCCCN3CC=C(c4ccccc4)CC3)c2c1,0.0539%

# — PubChem BioAssay (Tox21)
